Here are results for seven compounds from PubChem BioAssay (Tox21).

Experiment [1] has as its target Thyrotropin-releasing hormone receptor (Homo sapiens) (UniProt P34981). As to the kind of experiment: qHTS assay to identify small molecule agonists of the thyrotropin-releasing hormone receptor (TRHR) signaling pathway (AID 1346891; calls by dose curve;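 also: HEK293 cells expressing TRHR with calcium dye readout; series mostly up to about 58 µM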). The procedure, abridged:
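HEK293/TRHR cells, 1500 per well, 18 h 37 °C; Ca dye 2 h 37 °C; pin-tool compound addition (agonist mode); kinetic fluorescence 3 min, 1 s reads; 15 concentrations, triplicate.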
For orientation: In qHTS, concentration-response curves come from the screen itself.

The nature of experiment [2]: Caspase-3/7 induction in HepG2 cells by small molecules, qHTS assay (AID 1346978). Also: nearly all actives have a fitted effect of over 15% in size. Put shortly:
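Wild-type HepG2 cells (2,000/well) were settled 5 h at 37 C, 5% CO2, then exposed to compounds in DMSO for 17 h. Caspase-3/7 activity was read by luminescence 30 min after adding Caspase-Glo 3/7 reagent at room temperature.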

Experiment [3] is described as follows: Caspase-3/7 induction in CHO-K1 cells by small molecules, qHTS cell viability counter screen (AID 1346979). Also: nearly all actives have a fitted effect of over 35% in size. Also: potency is read from the fitted curve at half-maximal effect. The procedure, abridged:
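CHO-K1 wt, 1,500 cells/well; 5hr pre-incubation 37C/5% CO2; compound pin transfer (DMSO); 16hr exposure; CellTiter-Fluor added, 1hr, fluorescence read.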

Experiment [4] is described as follows: Caspase-3/7 induction in CHO-K1 cells by small molecules, qHTS assay (AID 1346980). Also: nearly all actives have a fitted effect of over 15% in size. Put shortly:
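Wild-type cells were seeded at 1,500 per well and settled 5 hr at 37 C, 5% CO2, then exposed to DMSO-dissolved compounds for 17 hr. Caspase-Glo 3/7 reagent was added, and luminescence was read after 30min at room temperature.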

Experiment [5] can be described thus: Caspase-3/7 induction in HepG2 cells by small molecules, qHTS cell viability counter screen (AID 1346981). Also: series mostly up to about 92 µM; nearly all actives have a fitted effect of over 30% in size. The procedure, abridged: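 Wild-type HepG2 cells (2,000/well) were allowed to settle for 5 hr at 37 C, 5% CO2, then dosed with compounds in DMSO by pin transfer. After 16 hr at 37 C, CellTiter-Fluor was added and fluorescence read 1 hr later.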
For experiment [6], the target named is Nuclear receptor subfamily 1 group I member 2 (Homo sapiens) (UniProt O75469). As to the kind of experiment: Human pregnane X receptor (PXR) small molecule agonists, qHTS assay (AID 1346982). Also: nearly all actives have a fitted effect of over 35% in size. Also: potency is read from the fitted curve at half-maximal effect. The procedure, abridged: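 PXR-Luc HepG2 cells (CYP3A4 promoter-driven luciferase) were seeded in medium with 5% charcoal-stripped FBS, left 5 hr at 37 C, then exposed to compounds in DMSO for 24 hr. Luminescence was read after ONE-Glo addition.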

Experiment [7] in a line: Human pregnane X receptor (PXR) small molecule agonists, qHTS cell viability counter screen (AID 1346977). Also: nearly all actives have a fitted effect of over 50% in size. The procedure, abridged:
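Fluorescence read-out (CellTiter-Fluor) of viability in PXR-Luc HepG2 cells, multiplexed with the luciferase agonist read. Compounds in DMSO added after 5hr plating; 24hr total exposure at 37C, 5% CO2.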

The target of experiment [8] is Nuclear receptor subfamily 1 group I member 2 (Rattus norvegicus) (UniProt Q9R1A7). As to the kind of experiment: Rat pregnane X receptor (rPXR) activation by small molecules, qHTS assay (AID 1346983). Also: nearly all actives have a fitted effect of over 20% in size. Particulars: rPXR luciferase reporter cells, One-Glo luminescence, 24 h; stronger effect = higher value. Put shortly:
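Cell-based rPXR luciferase reporter assay, 2,000 cells per well, rested 5hr at 37 C before compound addition in DMSO, then 24 hr at 37 C. One-Glo reagent was added and luminescence read after 30 min at room temperature.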

Experiment [9] concerns the target Nuclear receptor subfamily 1 group I member 2 (Homo sapiens) (UniProt O75469). As to the kind of experiment: CYP3A4 induction through human pregnane X receptor (PXR) by small molecules, qHTS assay (AID 1346984). Also: nearly all actives have a fitted effect of over 40% in size. Put shortly: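 DPX-2 cells (HepG2 co-transfected with PXR and CYP3A4 promoter-luciferase) treated with compounds 24 h at 37C; luciferin-IPA CYP3A4 substrate 3uM final added for 3 h, then One-Glo; luminescence read. qHTS format.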

Experiment [10] shares this target. As to the kind of experiment: Human pregnane X receptor (PXR) activation by small molecules, qHTS assay (AID 1346985). Also: nearly all actives have a fitted effect of over 40% in size. The procedure, abridged:
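DPX-2 cells (HepG2 co-transfected with a PXR response element and a CYP3A4-promoter luciferase construct) were seeded at 2,000 per well, rested 5 hr at 37C, then exposed to DMSO-dissolved compounds for 24 hr. Activation was read as luciferase luminescence.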

Several values for one entry are separate records, joined by “and”; a condition that tells them apart may be missing. Identical values can stand only once. Values without a mark were called inactive. Inconclusive results are not listed. Activity calls are given as the source filed them. Unless noted, calls follow the shape of the dose curve; as a rule, active = well fitted curve in the direction sought with a large enough effect in the repeat runs; inconclusive = weak or mixed curves; inactive = no such curve, though single readings can be large; an effect the other way counts as inactive or inconclusive.
% is scaled to controls: 0 for no effect and ±100 for the full control effect.

Chain of Nuclear receptor subfamily 1 group I member 2 (Homo sapiens) (O75469 whole entry, looked up): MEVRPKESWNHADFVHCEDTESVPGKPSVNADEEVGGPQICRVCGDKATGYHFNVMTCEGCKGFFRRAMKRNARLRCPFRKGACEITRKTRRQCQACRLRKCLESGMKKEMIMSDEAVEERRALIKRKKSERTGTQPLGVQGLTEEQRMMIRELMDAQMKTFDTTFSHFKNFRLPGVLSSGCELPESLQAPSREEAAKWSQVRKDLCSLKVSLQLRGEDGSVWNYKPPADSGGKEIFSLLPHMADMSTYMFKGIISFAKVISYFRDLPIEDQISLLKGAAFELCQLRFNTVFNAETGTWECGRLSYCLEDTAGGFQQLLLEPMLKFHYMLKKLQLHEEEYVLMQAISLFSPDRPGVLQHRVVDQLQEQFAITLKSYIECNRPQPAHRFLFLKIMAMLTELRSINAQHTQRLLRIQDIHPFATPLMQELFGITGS
Chain of Nuclear receptor subfamily 1 group I member 2 (Rattus norvegicus) (Q9R1A7 whole entry, looked up): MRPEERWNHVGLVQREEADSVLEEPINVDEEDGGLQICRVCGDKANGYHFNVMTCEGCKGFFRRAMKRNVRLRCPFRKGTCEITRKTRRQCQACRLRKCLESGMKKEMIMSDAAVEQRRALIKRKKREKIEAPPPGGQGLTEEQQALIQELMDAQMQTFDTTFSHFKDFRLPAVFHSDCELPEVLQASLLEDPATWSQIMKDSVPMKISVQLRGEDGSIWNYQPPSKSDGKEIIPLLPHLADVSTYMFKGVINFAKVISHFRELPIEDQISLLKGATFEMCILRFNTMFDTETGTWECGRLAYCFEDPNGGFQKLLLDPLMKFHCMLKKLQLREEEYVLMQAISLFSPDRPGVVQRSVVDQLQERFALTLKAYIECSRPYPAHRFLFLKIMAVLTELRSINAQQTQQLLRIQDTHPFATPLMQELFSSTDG
Chain of Thyrotropin-releasing hormone receptor (Homo sapiens) (P34981 whole entry, looked up): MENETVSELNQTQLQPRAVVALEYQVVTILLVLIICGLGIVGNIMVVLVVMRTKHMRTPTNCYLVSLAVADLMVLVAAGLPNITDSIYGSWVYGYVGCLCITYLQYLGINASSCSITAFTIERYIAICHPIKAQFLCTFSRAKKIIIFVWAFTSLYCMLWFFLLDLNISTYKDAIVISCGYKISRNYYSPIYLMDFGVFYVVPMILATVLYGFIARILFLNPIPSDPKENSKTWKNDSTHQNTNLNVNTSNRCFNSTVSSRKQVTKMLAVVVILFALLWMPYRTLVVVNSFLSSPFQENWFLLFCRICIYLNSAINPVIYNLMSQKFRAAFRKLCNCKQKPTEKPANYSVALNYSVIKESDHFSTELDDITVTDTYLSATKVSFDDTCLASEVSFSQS

For the compound `O=c1cc(CO)occ1O`, the call in experiment [1] and in experiment [4] was inactive. For the same compound, the Potency entry in experiment [2], in experiment [3], in [5] and in experiment [6] was “inactive” in each case.

On to `CCn1ccnc1CC1COc2ccccc2O1` (stereo unspecified), for which the result in experiment [1] and in experiment [4] was inactive. The Potency result in [2], in [3] and in experiment [5] was “inactive” each time. Further, the Potency in [6] was 26.6 µM (active).

`N[C@@H](C(=O)N[C@@H]1C(=O)N2C(C(=O)O)=C(Cl)CS[C@H]12)c1ccccc1`: the activation in experiment [1] was -0.0304% [at 5.23 µM]. The activity change, negative = cytotoxicity is 4.82% [at 8.39 µM] in [7], 1.61% [at 8.39 µM] in experiment [3] and 4.06% [at 8.39 µM] in experiment [5]. Besides, the caspase activation in [2] is 0.709% [at 8.39 µM]. Besides, the caspase-3/7 activation in experiment [4] is -1.31% [at 8.39 µM]. For the same compound, the max activation in [8] was -2.39%. Also, the Potency entry in experiment [9] and in experiment [10] was “inactive” in each case.

Take `NC(CSCC(=O)O)C(=O)O` (stereo unspecified): the compound was called inactive in experiment [1] and in experiment [4]. The Potency result in experiment [7], in [2], in [3], in experiment [5], in experiment [9] and in experiment [10] was “inactive” in each case. Also, the max activation in [8] is -3.73%.

As for `CC(C)(C)c1ccc(O)c(O)c1`, the result in experiment [1] and in experiment [4] was inactive. Also, the Potency result in [7] and in [2] was “inactive” in each case. Moreover, the Potency in experiment [3] is 63.2 µM (active) and 57.7 µM (active); in experiment [6], 63.2 µM (active) and 27.3 µM (active).

Turning to `CCN(CC)CCNC(=O)c1cc(S(C)(=O)=O)ccc1OC`, the outcome in experiment [1] and in experiment [4] was inactive. In addition, the Potency result in experiment [7], in [2], in experiment [5], in [6], in experiment [9] and in experiment [10] was “inactive” each time. In addition, the max activation in [8] was -2.45%.

In the case of `CO[Si](CCCOCC1CO1)(OC)OC` (stereo unspecified), the outcome in [1] and in [4] was inactive. The Potency result in experiment [2], in experiment [3], in [5] and in [6] was “inactive” each time.
